Assay outcomes: PubChem BioAssay, several laboratories
eIF4E-4G inh = inhibitors of eIF4E and eIF4G interaction in translation initiation; TR-FRET eIF4E-eIF4GI(517-606) binding, 2 h; 220,000 compounds, 0.37% hits; AID 782; inhibition, % at 21.7 µM; P63073+Q04637;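 active = inhibition above about 30%, limit read from the data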;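 also: 0% = full FRET control wells and 100% = background wells lacking eIF4GI fragment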
eIF4H inh = inhibitors of RNA binding by human eIF4H; Q15056; eIF4H fluorescence polarization binding assay; inhibition, % at 35 µM; 290,000 compounds, 0.94% hits; AID 2012;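 also: calls also rest on retests at 20 µM and on dose response follow-up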
PABP FP inh = blocks human PABP binding to poly(A) RNA. calls only at 35 µM. fluorescence polarization. 290,000 compounds, 1% hits. AID 2014;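 also: calls also rest on retests at 20 µM and on dose response follow-up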
14-3-3 Bad PPI = disrupts binding of bovine 14-3-3 zeta to phospho-Bad peptide. TR-FRET 14-3-3zeta/Dy647-pBad peptide displacement, 1 h. inhibition, % at 21.7 µM. 220,000 compounds, 0.71% hits;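 active = inhibition above about 70%, limit read from the data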;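 also: 0% = full 14-3-3 plus peptide FRET controls and 100% = background without 14-3-3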
PABP1 MLLE inh = blocks PAM2 peptide binding to the PABP1 MLLE domain; P11940; GST-MLLE / FITC-PAM2 fluorescence polarization; inhibition, % at 20 µM; 360,000 compounds, 0.36% hits; AID 588489; in the data active = inhibition above about 35%, passing the limit was not always enough;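 also: plate controls were DMSO wells with GST-MLLE for no effect and wells lacking GST-MLLE protein for full effect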
* marks the source's active call; other numbers are inactive results. A selection: hits, their analogues and other compounds. The true share with any hit is near 1.9%. Unless noted, no rule for the calls is given here.

Screening C=CCOc1ccccc1/C=c1\sc2nc(=O)c(C)nn2c1=O returned eIF4E-4G inh 4, eIF4H inh 69*, PABP FP inh inactive, 14-3-3 Bad PPI -6 and PABP1 MLLE inh 16.
For Cc1ccc(NC(=O)COCC(=O)Nc2ccc(C)cc2)cc1 the results were eIF4H inh 2, PABP FP inh inactive and PABP1 MLLE inh -5.
Screening COC(=O)CCCC1=CC2=C(c3ccccc3)C(=O)C(C)(OC(=O)C3CCCC3)C(=O)C2=CN1CCN1CCOCC1 (centres undefined) returned eIF4E-4G inh -1, eIF4H inh 14, PABP FP inh inactive, 14-3-3 Bad PPI -8 and PABP1 MLLE inh 40*.
For Cc1ccc(C)c(N2C(=N)S/C(=C\c3ccc(-c4ccccc4C(=O)O)o3)C2=O)c1 the results were eIF4E-4G inh 6, eIF4H inh 44, PABP FP inh inactive, 14-3-3 Bad PPI 50 and PABP1 MLLE inh -64.
C=C(C)CN1CCN(S(=O)(=O)c2ccc(C)c(N(C)S(=O)(=O)c3ccc(C)cc3)c2C)CC1 was read as eIF4E-4G inh 0, eIF4H inh -10, PABP FP inh inactive, 14-3-3 Bad PPI 15 and PABP1 MLLE inh -16.
For O=C(O)c1cc(-c2ccc(/C=C3/SC(=S)N(Cc4ccccc4)C3=O)o2)ccc1Cl the results were eIF4E-4G inh 62*, eIF4H inh 86*, PABP FP inh active, 14-3-3 Bad PPI 100* and PABP1 MLLE inh inactive.
`COc1ccc(Br)cc1S(=O)(=O)NCCc1cccs1` gave PABP1 MLLE inh -4.
For CN1CCN(Cc2cccc(Oc3ccccc3)c2)CC1 the results were eIF4E-4G inh 13, eIF4H inh 2, PABP FP inh inactive, 14-3-3 Bad PPI 70* and PABP1 MLLE inh 4.
`O=c1[nH]c2cc3c(cc2cc1CN(Cc1ccccc1)Cc1nnnn1Cc1ccco1)OCCO3` gave eIF4E-4G inh -2, eIF4H inh 39, PABP FP inh inactive, 14-3-3 Bad PPI -5 and PABP1 MLLE inh -34.
Screening COc1cc(-c2nc(S(=O)(=O)c3ccc(C)cc3)c(N3CCOCC3)o2)cc(OC)c1OC returned eIF4E-4G inh 1, eIF4H inh -4, PABP FP inh inactive, 14-3-3 Bad PPI -9 and PABP1 MLLE inh 40*.
For COc1ccc(C2c3sc(=O)[nH]c3SC3C(=O)N(c4ccccc4)C(=O)C32)cc1 (centres undefined) the results were eIF4E-4G inh 3, eIF4H inh 66*, PABP FP inh inactive, 14-3-3 Bad PPI 2 and PABP1 MLLE inh 26.
Screening C[C@@H]1CN([C@@H](C)CO)C(=O)c2cc(Br)cnc2O[C@H]1CN(C)Cc1cccc(C(=O)O)c1 returned PABP1 MLLE inh -1.
For CCN(CC)C(=S)Nc1ccc(OC)cc1 the results were eIF4E-4G inh 1, eIF4H inh active, PABP FP inh active, 14-3-3 Bad PPI -5 and PABP1 MLLE inh -31.
`COc1ccc(OC)c(/C=N/NC(=O)CCc2c(C)n[nH]c2C)c1` gave eIF4E-4G inh -2, eIF4H inh -3, PABP FP inh inactive, 14-3-3 Bad PPI -2 and PABP1 MLLE inh 2.
Screening O=c1[nH]nc(SCc2ccccc2)c(=O)[nH]1 returned eIF4E-4G inh 9, eIF4H inh 5, PABP FP inh inactive, 14-3-3 Bad PPI -19 and PABP1 MLLE inh 10.
`Cc1ccc(NC2OC(CO)C(O)C2O)cc1[N+](=O)[O-]` (centres undefined) gave eIF4E-4G inh -1, eIF4H inh -1, PABP FP inh inactive, 14-3-3 Bad PPI 1 and PABP1 MLLE inh 10.
Screening CC[N+]1(CC(O)COC2CC(C)CC(C)(C)C2)CCOCC1 (centres undefined) returned eIF4E-4G inh -9, eIF4H inh -2, PABP FP inh active, 14-3-3 Bad PPI 9 and PABP1 MLLE inh -114.
Screening CCCNC(=S)N1CCN(Cc2ccc3c(c2)OCO3)CC1 returned eIF4E-4G inh -1, eIF4H inh 11, PABP FP inh inactive, 14-3-3 Bad PPI 20 and PABP1 MLLE inh -124.
Screening Cc1ccc(S(=O)(=O)N2C[C@H]3N(C(=O)OC(C)C)N(C(=O)OC(C)C)C[C@H](OC(=O)Nc4cccs4)[C@@]3(O)C2)cc1 returned PABP1 MLLE inh 25.
